Among the data in PubChem BioAssay (Tox21) are Potency and outcome values, retold here.

Records with an inconclusive call do not appear. Active and inactive are the calls of the source. Unless noted, calls come from the whole dose curve; as a rule, active = well fitted curve in the direction sought with a large enough effect in the repeat runs; inconclusive = weak or mixed curves; inactive = no such curve, though single readings can be large; an effect the other way counts as inactive or inconclusive.

Assay [1] deals with Acetylcholinesterase (Homo sapiens) (UniProt P22303). Description: Acetylcholinesterase (AChE) small molecule antagonists: fluorescence cell-based qHTS assay (AID 1347398; calls by dose curve; note: nearly all actives have a fitted effect of over 50% in size; note: potency is the fitted concentration of half-maximal effect). The following applies: Potency: AChE activity; outcome: AChE activity. The method in brief: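 Read-out is Thiolite Green fluorescence at Ex/Em = 490/520 nm, formed by reaction with thiocholine released when cellular AChE in SH-SY5Y cells hydrolyzes acetylthiocholine. Compounds were preincubated 30 min at 37 C before substrate.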

For assay [2] the target is unchanged. Put plainly: Acetylcholinesterase (AChE) small molecule antagonists: enzyme-based qHTS assay with human liver microsomes (AID 1347399; calls by dose curve; note: nearly all actives have a fitted effect of over 60% in size). The following applies: Potency: qHTS inhibition; outcome: qHTS inhibition. The method in brief: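 Recombinant human AChE (50 mU/mL in the enzyme mix) and human liver microsomes (0.25 mg/mL final) were preincubated with compound and NADPH (0.25 mg/mL final) for 30 min at 37 C. Acetylthiocholine/DTNB was then added; thiocholine was read colorimetrically after 10 min at room temperature.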

Assay [3] is described as follows: qHTS assay for small molecule agonists of the p53 signaling pathway (AID 651631; calls by dose curve; note: nearly all actives have a fitted effect of over 15% in size). In short, it runs like this: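 We treat p53RE-bla HCT-116 cells with compounds for 16 h at 37 °C, add LiveBLAzer B/G FRET substrate for 2 h at room temperature, and measure fluorescence intensity.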
Assay [4] in a line: qHTS assay for small molecules that induce genotoxicity in human embryonic kidney cells expressing luciferase-tagged ATAD5 (AID 651632). Note: nearly all actives have a fitted effect of over 15% in size. The method in brief:
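Genotoxicity read-out via ATAD5-luciferase: HEK293T cells, 16 hr compound incubation at 37C, Amplite detection.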

Assay [5] is described as follows: qHTS assay for small molecule agonists of the p53 signaling pathway - cell viability (AID 651633; calls by dose curve;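 note: p53RE-bla HCT reporter cells with a stable beta-lactamase p53 reporter; series mostly up to about 83 µM; nearly all actives have a fitted effect of over 30% in size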). The method in brief:
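Viability counter-read: CellTiter-Glo luminescence (30 min, room temperature) in the same p53RE-bla plates. These plates had been exposed to compounds for 16 h at 37 C.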

Assay [6] can be described thus: qHTS assay for small molecules that induce genotoxicity in human embryonic kidney cells expressing luciferase-tagged ATAD5 - cell viability (AID 651634; calls by dose curve; note: nearly all actives have a fitted effect of over 25% in size). In short, it runs like this:
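Live-cell protease activity (CellTiter-Fluor, fluorescence) indicates viability. HEK293T cells with luciferase-tagged ATAD5; 15.5 hr compound treatment at 37C.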

A short description of assay [7]: qHTS assay for small molecule disruptors of the mitochondrial membrane potential - cell viability (AID 720634; calls by dose curve;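 note: human HepG2 liver cancer cells; series mostly up to about 83 µM; nearly all actives have a fitted effect of over 20% in size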). In short, it runs like this:
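Human hepatoma HepG2 cells were treated for 1 hr with test chemicals, then given m-MPI dye and CellTiter-Glo. Cell viability reflects luminescence proportional to cellular ATP.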

The nature of assay [8]: qHTS assay for small molecule disruptors of the mitochondrial membrane potential (AID 720635). The method in brief:
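Mitochondrial membrane potential tracked with Mito-MPS dye, red aggregates (ex 540/em 590 nm) against green monomers (ex 490/em 535 nm). Compound treatment 1 hr at 37C, dye 30 min in HepG2.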

A short description of assay [9]: qHTS assay to test for compound auto fluorescence at 590 nm (red) in HepG2 cells (AID 720674). The method in brief: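 We screened compounds on adherent HepG2 cells, incubating them for an hour at 37 C in 5% CO2 before reading emission at 590 nm under 540 nm excitation; values reflect equivalence to Rose Bengal sodium fluorescence.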
Assay [10] can be described thus: qHTS assay to test for compound auto fluorescence at 535 nm (green) in HepG2 cells (AID 720675).
Assay [11] can be described thus: qHTS assay to test for compound auto fluorescence at 460 nm (blue) in HEK293 cells (AID 720678). In short, it runs like this:
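Intrinsic compound fluorescence is recorded in live HEK293 cultures after overnight incubation at 37C, 5% CO2, using excitation 405 nm and emission 460 nm. Values are referenced to triamterene.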

Assay [12] in a line: qHTS assay to test for compound auto fluorescence at 590 nm (red) in HEK293 cells (AID 720679). The method in brief:
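Red autofluorescence, HEK293 cells: 2,000 cells/well; attach 4-5 hr 37C; add 23 nL cpd or DMSO; incubate o/n 37C 5% CO2; read Ex540/Em590; Rose Bengal sodium reference.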

Assay [13] can be described thus: qHTS assay to test for compound auto fluorescence at 535 nm (green) in HEK293 cells (AID 720680).
Assay [14] is described as follows: qHTS assay to test for compound auto fluorescence at 460 nm (blue) in HEK293 cell free culture (AID 720681). In short, it runs like this: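 Blue fluorescence (Ex 405/Em 460 nm, triamterene-equivalent) was read immediately after pin transfer of compound or DMSO into medium (DMEM, 10% FBS) without cells.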
Assay [15] in a line: qHTS assay to test for compound auto fluorescence at 535 nm (green) in HEK293 cell free culture (AID 720682). The method in brief:
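Green-channel intensity (Ex/Em 485/535 nm) was recorded from compound-treated wells containing only DMEM with 10% FBS. Fluorescein provided the equivalency standard.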

Assay [16] in a line: qHTS assay to test for compound auto fluorescence at 590 nm (red) in HEK293 cell free culture (AID 720683). The method in brief: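 Red-channel autofluorescence of compounds in culture medium (DMEM, 10% FBS), no cells, measured at 540/590 nm. Rose Bengal sodium is the reference fluorophore for equivalence.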
The nature of assay [17]: qHTS assay to test for compound auto fluorescence at 590 nm (red) in HepG2 cell free culture (AID 720684). The method in brief: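 Steps: dispense MEM/10% FBS medium, no cells; pin compound or DMSO vehicle; read red channel, Ex/Em 540/590 nm. Output given as Rose Bengal sodium equivalents.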
The nature of assay [18]: qHTS assay to test for compound auto fluorescence at 460 nm (blue) in HepG2 cell free culture (AID 720685). The method in brief: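 Compound (23 nL) or DMSO pinned into cell-free MEM with 10% FBS; blue fluorescence read at 405/460 nm excitation/emission, expressed as auto-fluorescence equivalency to triamterene.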
Assay [19] is described as follows: qHTS assay to test for compound auto fluorescence at 535 nm (green) in HepG2 cell free culture (AID 720686).
The nature of assay [20]: qHTS assay to test for compound auto fluorescence at 460 nm (blue) in HepG2 cells (AID 720687). In short, it runs like this:
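Blue-channel autofluorescence (Ex/Em 405/460 nm, triamterene-equivalent) was measured after 1 hr compound exposure at 37 C, 5% CO2. Cells were HepG2, plated overnight at 37 C in MEM plus 10% FBS.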

For assay [21], the target named is Glucocorticoid receptor (Homo sapiens) (UniProt P04150). Description: qHTS assay to identify small molecule agonists of the glucocorticoid receptor (GR) signaling pathway (AID 720691; active = well fitted activation curve with a large enough effect in the signal ratio in the repeat runs, not every such curve was filed as active; the % refers to the signal ratio). The method in brief: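 Beta-lactamase reporter activity, read as fluorescence intensity, was measured in GR-bla HeLa cells exposed to compounds for 18 h at 37 C and then loaded with LiveBLAzer B/G FRET substrate for 2 h at room temperature.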

The nature of assay [22]: qHTS assay to identify small molecule antagonists of the glucocorticoid receptor (GR) signaling pathway - cell viability counter screen (AID 720693). Note: nearly all actives have a fitted effect of over 55% in size.
The nature of assay [23]: qHTS assay for identifying genotoxic compounds that show differential cytotoxicity against isogenic chicken DT40 cell lines with known DNA damage response pathways - wild type cell line (AID 743012). Note: potency is the fitted concentration of half-maximal effect; nearly all actives have a fitted effect of over 60% in size. The method in brief:
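Quantitative HTS on parental DT40 cells: 40 h compound treatment at 37 C/5% CO2, with viability then determined by CellTiter-Glo luminescence. Values serve as the DNA repair-proficient reference for differential cytotoxicity.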

Assay [24] can be described thus: qHTS assay for identifying genotoxic compounds that show differential cytotoxicity against isogenic chicken DT40 cell lines with known DNA damage response pathways - Rev3 mutant cell line (AID 743014). Note: potency is the fitted concentration of half-maximal effect; nearly all actives have a fitted effect of over 55% in size.
The nature of assay [25]: qHTS assay for identifying genotoxic compounds that show differential cytotoxicity against isogenic chicken DT40 cell lines with known DNA damage response pathways - Rad54/Ku70 mutant cell line (AID 743015). Note: potency is the fitted concentration of half-maximal effect; nearly all actives have a fitted effect of over 60% in size.
Assay [26] can be described thus: qHTS assay to identify small molecule antagonists of the androgen receptor (AR) signaling pathway - cell viability counter screen (AID 743033; note: nearly all actives have a fitted effect of over 45% in size).
Assay [27] is described as follows: qHTS assay to identify small molecule antagonists of the thyroid receptor (TR) signaling pathway - cell viability counter screen (AID 743064). Note: nearly all actives have a fitted effect of over 50% in size. In short, it runs like this:
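In rat pituitary GH3.TRE-Luc reporter cells co-exposed to compound and 1 nM T3 for 23.5 h, cytotoxicity was assessed with CellTiter-Fluor in the same wells, read by fluorescence.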

Assay [28] deals with thyroid hormone receptor (rat, GH3 cells). Put plainly: qHTS assay to identify small molecule agonists of the thyroid receptor (TR) signaling pathway (AID 743066; calls by dose curve).
Assay [29] deals with Estrogen receptor (Homo sapiens) (UniProt P03372). Put plainly: qHTS assay to identify small molecule antagonists of the estrogen receptor alpha (ER-alpha) signaling pathway (AID 743069; active = well fitted curve in the direction sought with a large enough effect in the signal ratio in the repeat runs, not every such curve was filed as active; the % refers to the signal ratio). The method in brief: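 ER-alpha-UAS-bla GripTite HEK293 line; 2% charcoal-stripped FBS overnight; plated, 4 hr 37C/5% CO2; cpd in DMSO + 17beta-estradiol, 18 hr 37C; LiveBLAzer B/G FRET substrate 2 hr RT; fluorescence intensity.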

The nature of assay [30]: qHTS assay to identify small molecule antagonists of the estrogen receptor alpha (ER-alpha) signaling pathway - cell viability counter screen (AID 743074; calls by dose curve;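 note: HEK293 cells carrying ER-alpha-UAS-bla reporter stimulated with 17beta-estradiol; nearly all actives have a fitted effect of over 45% in size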).
Assay [31] deals with Estrogen receptor (Homo sapiens) (UniProt P03372). Description: qHTS assay to identify small molecule agonists of the estrogen receptor alpha (ER-alpha) signaling pathway (AID 743075; calls by dose curve;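 note: HEK293 GripTite cells with ER-alpha and UAS-driven beta-lactamase reporter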).
For assay [32] the target is unchanged. Put plainly: qHTS assay to identify small molecule agonists of the estrogen receptor alpha (ER-alpha) signaling pathway using the BG1 cell line (AID 743079). Note: nearly all actives have a fitted effect of over 20% in size.
A short description of assay [33]: qHTS assay to identify small molecule antagonists of the estrogen receptor alpha (ER-alpha) signaling pathway using the BG1 cell line (AID 743080; calls by dose curve;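 note: BG1 cells stimulated with 17beta-estradiol alongside compound; series mostly up to about 70 µM; nearly all actives have a fitted effect of over 25% in size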). The method in brief:
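Readout is ONE-Glo luminescence, taken 30 min at room temperature after reagent addition, preceded by a CellTiter-Fluor viability read; BG1-Luc-4E2 cells had received compound and 17beta-estradiol for 21.5 h at 37 C.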

The next assay has as its target Aromatase (Homo sapiens) (UniProt P11511). Put plainly: qHTS assay to identify aromatase inhibitors (AID 743083). Note: series mostly up to about 70 µM; nearly all actives have a fitted effect of over 55% in size.
Assay [34] in a line: qHTS assay to identify aromatase inhibitors - cell viability counter screen (AID 743084).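 Note: cells stimulated with testosterone during compound exposure; nearly all actives have a fitted effect of over 55% in size.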
Assay [35] deals with Peroxisome proliferator-activated receptor gamma (Homo sapiens) (UniProt P37231). Description: qHTS assay to identify small molecule agonists of the peroxisome proliferator-activated receptor gamma (PPARg) signaling pathway (AID 743094; active = well fitted activation curve with a large enough effect in the signal ratio in the repeat runs, not every such curve was filed as active; the % refers to the signal ratio). The method in brief:
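Stably transfected HEK293H cells (GeneBLAzer PPARg UAS-bla) were incubated with test substances for 17 h at 37C after a 5 h pre-incubation; beta-lactamase activity was then detected by FRET substrate fluorescence.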

Acetylcholinesterase (Homo sapiens), sequence (P22303 whole entry, looked up): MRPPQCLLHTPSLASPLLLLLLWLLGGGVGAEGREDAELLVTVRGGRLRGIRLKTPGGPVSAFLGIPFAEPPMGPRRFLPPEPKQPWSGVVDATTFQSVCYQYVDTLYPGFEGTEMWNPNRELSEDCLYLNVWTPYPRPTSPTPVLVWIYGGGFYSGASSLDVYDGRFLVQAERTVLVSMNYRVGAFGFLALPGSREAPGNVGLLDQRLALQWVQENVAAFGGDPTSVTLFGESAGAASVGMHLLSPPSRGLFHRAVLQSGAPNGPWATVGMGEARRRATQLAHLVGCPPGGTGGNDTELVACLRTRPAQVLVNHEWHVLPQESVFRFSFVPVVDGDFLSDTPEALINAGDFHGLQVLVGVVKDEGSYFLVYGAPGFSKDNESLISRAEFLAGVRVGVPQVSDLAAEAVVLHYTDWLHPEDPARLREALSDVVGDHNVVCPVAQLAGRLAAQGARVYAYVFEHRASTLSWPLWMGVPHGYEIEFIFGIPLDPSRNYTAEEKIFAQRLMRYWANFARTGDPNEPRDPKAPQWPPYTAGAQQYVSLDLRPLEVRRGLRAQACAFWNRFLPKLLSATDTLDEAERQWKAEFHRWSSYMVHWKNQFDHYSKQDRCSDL
Estrogen receptor (Homo sapiens), sequence (P03372 whole entry, looked up): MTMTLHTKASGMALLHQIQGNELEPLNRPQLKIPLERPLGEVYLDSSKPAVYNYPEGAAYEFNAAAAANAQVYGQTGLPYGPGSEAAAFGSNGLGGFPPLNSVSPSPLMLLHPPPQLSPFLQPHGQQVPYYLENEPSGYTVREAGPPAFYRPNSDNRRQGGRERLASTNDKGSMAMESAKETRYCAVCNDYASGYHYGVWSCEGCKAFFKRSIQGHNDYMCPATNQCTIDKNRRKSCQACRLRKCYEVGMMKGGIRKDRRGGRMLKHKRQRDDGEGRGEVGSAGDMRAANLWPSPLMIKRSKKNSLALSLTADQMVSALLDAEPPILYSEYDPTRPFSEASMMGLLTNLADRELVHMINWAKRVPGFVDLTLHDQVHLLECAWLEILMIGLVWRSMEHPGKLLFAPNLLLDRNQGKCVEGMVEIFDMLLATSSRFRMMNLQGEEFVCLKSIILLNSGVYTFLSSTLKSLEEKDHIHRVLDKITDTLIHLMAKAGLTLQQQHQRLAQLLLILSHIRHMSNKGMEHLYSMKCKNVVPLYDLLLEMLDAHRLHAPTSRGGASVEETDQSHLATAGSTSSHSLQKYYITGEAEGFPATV
Glucocorticoid receptor (Homo sapiens), sequence (P04150 whole entry, looked up): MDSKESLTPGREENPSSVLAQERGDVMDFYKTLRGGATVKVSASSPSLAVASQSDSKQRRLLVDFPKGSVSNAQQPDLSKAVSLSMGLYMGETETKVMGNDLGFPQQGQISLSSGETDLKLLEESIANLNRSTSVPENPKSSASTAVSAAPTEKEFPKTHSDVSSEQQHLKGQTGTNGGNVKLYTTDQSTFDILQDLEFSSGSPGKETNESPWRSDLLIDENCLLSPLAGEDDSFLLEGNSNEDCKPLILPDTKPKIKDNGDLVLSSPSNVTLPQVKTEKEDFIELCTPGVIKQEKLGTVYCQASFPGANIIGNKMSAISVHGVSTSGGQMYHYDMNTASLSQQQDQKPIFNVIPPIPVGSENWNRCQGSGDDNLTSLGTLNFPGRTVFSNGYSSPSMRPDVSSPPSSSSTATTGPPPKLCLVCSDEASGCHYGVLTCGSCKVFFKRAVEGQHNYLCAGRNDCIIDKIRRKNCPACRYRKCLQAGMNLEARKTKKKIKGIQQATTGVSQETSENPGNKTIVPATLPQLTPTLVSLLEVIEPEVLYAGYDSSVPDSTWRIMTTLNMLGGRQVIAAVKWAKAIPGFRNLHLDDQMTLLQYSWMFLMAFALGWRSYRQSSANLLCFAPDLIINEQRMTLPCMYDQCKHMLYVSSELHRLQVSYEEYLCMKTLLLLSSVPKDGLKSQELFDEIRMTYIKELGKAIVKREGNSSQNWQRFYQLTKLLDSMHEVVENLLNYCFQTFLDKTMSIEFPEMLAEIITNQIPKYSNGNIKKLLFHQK
Peroxisome proliferator-activated receptor gamma (Homo sapiens), sequence (P37231 whole entry, looked up): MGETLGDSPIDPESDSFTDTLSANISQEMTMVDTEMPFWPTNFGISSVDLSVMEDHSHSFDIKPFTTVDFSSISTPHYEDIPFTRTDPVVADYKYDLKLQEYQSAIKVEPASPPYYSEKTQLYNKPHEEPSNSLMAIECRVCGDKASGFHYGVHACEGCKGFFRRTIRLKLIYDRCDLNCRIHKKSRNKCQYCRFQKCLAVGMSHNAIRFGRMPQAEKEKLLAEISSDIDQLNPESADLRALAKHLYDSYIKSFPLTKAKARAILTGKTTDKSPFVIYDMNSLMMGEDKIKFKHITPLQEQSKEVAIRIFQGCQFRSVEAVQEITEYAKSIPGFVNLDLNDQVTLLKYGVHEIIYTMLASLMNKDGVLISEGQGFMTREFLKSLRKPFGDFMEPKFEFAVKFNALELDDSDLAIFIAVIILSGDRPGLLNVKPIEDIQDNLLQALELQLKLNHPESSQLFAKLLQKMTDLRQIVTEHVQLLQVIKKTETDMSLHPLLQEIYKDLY
Aromatase (Homo sapiens), sequence (P11511 whole entry, looked up): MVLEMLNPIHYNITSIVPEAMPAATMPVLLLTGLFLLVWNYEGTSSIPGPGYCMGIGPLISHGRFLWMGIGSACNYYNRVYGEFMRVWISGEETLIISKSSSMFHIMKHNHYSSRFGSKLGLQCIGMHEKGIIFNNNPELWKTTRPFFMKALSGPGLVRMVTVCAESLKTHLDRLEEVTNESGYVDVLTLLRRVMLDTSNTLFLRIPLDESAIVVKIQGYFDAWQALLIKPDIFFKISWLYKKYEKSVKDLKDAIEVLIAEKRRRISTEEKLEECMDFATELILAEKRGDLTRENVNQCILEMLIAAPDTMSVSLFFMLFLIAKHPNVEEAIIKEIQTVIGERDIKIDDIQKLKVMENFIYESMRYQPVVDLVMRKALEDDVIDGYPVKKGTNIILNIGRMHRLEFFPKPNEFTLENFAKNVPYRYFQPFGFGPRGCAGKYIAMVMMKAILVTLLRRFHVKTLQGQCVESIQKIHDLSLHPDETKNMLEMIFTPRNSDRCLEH

For the compound `CC(=O)CCc1ccc(O)cc1`, the Potency entry in [1] and in [2] was “inactive” in each case.

As to `CCC(=O)O[C@H]1[C@@H](N2CCCCC2)C[C@H]2[C@@H]3CC[C@H]4C[C@H](OC(C)=O)[C@@H](N5CCCCC5)C[C@]4(C)[C@H]3CC[C@@]21C`, the Potency result in assay [3], in assay [5], in assay [6], in assay [8], in [22] and in [26] was “inactive” in each case. The Potency result (in assay [27]; in assay [30]; in [31]; in [32]; with Aromatase (Homo sapiens)) was “inactive” in each case. Moreover, the result in assay [4], in assay [7], in assay [9], in [10], in [11] and in assay [12] was inactive. Also, the compound was called inactive in assay [13], in assay [14], in assay [15], in assay [16], in assay [17] and in assay [18]. In addition, the call in [19], in assay [20], in assay [21], in assay [28], in [29] and in assay [33] was inactive. In addition, the compound was called inactive in assay [34] and in [35]. Also, the figures for the Potency in assay [23], in [24] and in assay [25] were 2.37 µM (active), 3.35 µM (active) and 3.76 µM (active), respectively.

For the compound `N=C1C=CC(=C(c2ccc(N)cc2)c2ccc(N)cc2)C=C1`, in assay [1], the Potency was 39.9 µM (active). Moreover, the Potency entry in assay [2] was “inactive”.

As for `[Cu+]`, the Potency result in assay [1] is “inactive”.
